Assay outcomes deposited in PubChem BioAssay by National Center for Advancing Translational Sciences (NCATS).
BRCA1 expr act = activators of BRCA1 expression | Potency, µM (highest dose often 46.1 µM), most hits filed as activators | actives 1.1% (n = 380,000) | MCF7-BRCA1-FFLuc reporter, luminescence, 48 h; response scale: scaled: vehicle 0%, 10 µM genistein 100% | AID 624202; also: nearly all actives have a fitted effect of over 80% in size
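48 h compound treatment of MCF7-BRCA1-FFLuc cells (phenol-red free MEM, 37 °C), then 15 min with luciferase substrate and luminescence imaging.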
IL-2 act = activators of IL-2; IL-2 activation reporter assay, cell-based qHTS; stimulated with anti-CD3/CD4/CD28 beads; in transgenic mouse T cells; activation, % (series mostly up to about 46 µM); actives 0.065% (n = 360,000); AID 652025; in the data active = activation above about 50%; inconclusive = mostly about 30% to 49%
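Readout is EGFP and DsRed signal by fluorescent plate cytometry after 18 h at 37 degrees C. Transgenic mouse T cells (750/well) received compound for 60 min before bead stimulation (anti-CD3, anti-CD4, anti-CD28); memory T cells served as non-tolerant control.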
IDH1 R132H inh = blocks human mutant IDH1 R132H enzyme; O75874; IDH1-R132H enzyme, NADPH consumption, diaphorase/resazurin fluorescence; Potency, µM (highest dose often 76.6 µM), usual class: inhibitors; actives 0.093% (n = 390,000); AID 602179; also: nearly all actives have a fitted effect of over 65% in size
Target sequence (O75874 whole entry R132H, stated change not applied): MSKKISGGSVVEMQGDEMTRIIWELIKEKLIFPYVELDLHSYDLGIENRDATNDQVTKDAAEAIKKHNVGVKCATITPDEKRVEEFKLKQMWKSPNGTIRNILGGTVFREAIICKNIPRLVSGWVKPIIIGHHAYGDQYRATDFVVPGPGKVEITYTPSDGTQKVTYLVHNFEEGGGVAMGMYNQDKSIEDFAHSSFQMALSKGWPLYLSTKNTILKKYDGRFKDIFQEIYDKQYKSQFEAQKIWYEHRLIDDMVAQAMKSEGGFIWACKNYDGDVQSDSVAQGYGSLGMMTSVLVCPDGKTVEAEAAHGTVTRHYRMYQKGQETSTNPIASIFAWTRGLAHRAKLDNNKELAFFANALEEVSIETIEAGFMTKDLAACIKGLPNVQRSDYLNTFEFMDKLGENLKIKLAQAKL
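IDH1-R132H (0.5 ug/mL dispensed) in pH 7.5 Tris buffer was preincubated 30 min with compound, then given a substrate mix of 0.016 mM NADPH and 2 mM alpha-KG for 80 min at room temperature; remaining NADPH was read by diaphorase/resazurin fluorescence.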
gsp ag = agonists of gsp mutant (McCune-Albright syndrome). gsp mutant cells, cAMP HTRF, 30 min. Potency, µM (doses to about 76.9 µM), most hits filed as activators. actives 0.13% (n = 340,000). AID 624287; active = well fitted activation curve with a large enough effect; inconclusive = small, poorly fitted or top-dose-only effect, or another doubt; inactive = no such curve, though single readings can be large or run the other way; cell line not stated here;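 also: phosphodiesterase inhibitor Ro 20-1724 added with compounds to block cAMP breakdown; nearly all actives have a fitted effect of over 60% in size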
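Cells in DMEM/10% FBS with G418 were pretreated with compounds in DMSO plus […] (300 uM stock) for 30 min at 37C. cAMP was measured by HTRF (cAMP-d2 plus anti-cAMP antibody-K) after 30 min at room temperature.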
gsp antagonist = gsp mutant antagonism. AID 624288. gsp-mutant cells, cAMP HTRF, 30 min. Potency, µM (doses to about 76.9 µM), usual class: inhibitors. actives 0.4% (n = 340,000); calls by dose curve; cell line not stated here;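 also: intracellular cAMP measured with PDE inhibitor Ro 20-1724 present during compound exposure; nearly all actives have a fitted effect of over 65% in size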
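Measurement of cellular cAMP by homogeneous time-resolved fluorescence following a 30 min compound exposure at 37C. The PDE inhibitor […] was present throughout; the assay buffer was DPBS with 0.05% BSA and 0.005% Tween 20.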
Hits are given with their value; i = inactive; ? = inconclusive; nt = no result given; [ ] = another dose, or the depositor's remark. Rows were chosen to be rich in hits. Some 1.5% of all compounds tested hit in one or more screens of this group. Unless noted, calls follow the shape of the dose curve; as a rule, active = well fitted curve in the direction sought with a large enough effect; inconclusive = small, poorly fitted or top-dose-only effect, or another doubt; inactive = no such curve, though single readings can be large; an effect the other way counts as inactive or inconclusive.

SMILES	BRCA1 expr act	IL-2 act	IDH1 R132H inh	gsp ag	gsp antagonist
CN(C)Cc1ccccc1CNC(=O)c1cccc(S(=O)(=O)Nc2ccc3c(c2)OCO3)c1	i	i	i	i	nt
Nc1c(C(=O)NC2CCCCC2)nsc1C(=O)OCC(=O)NC1CCCCC1	i	i	i	i	i
O=c1[nH]c(N/N=C\c2ccc3c(c2)OCO3)nc2ccccc12	?	i	i	i	i
CCc1nnc(NC(=O)CSc2nccn2Cc2ccccc2)s1	i	nt	i	nt	nt
Cc1ccc(Nc2cc(-n3nc(C)cc3C)ncn2)c(C)c1	i	i	i	i	i
Cc1ccc(Nc2cc(-n3cccn3)ncn2)c(C)c1	3.2µM	i	i	i	i
COc1ccc(NC(=O)CCN2CCN(S(=O)(=O)c3ccc(C(C)C)cc3)CC2)cc1	i	i	i	i	i
Cc1ccc(-n2nnc(C(=O)Nc3cc(F)ccc3F)c2C)cc1F	nt	nt	i	nt	nt
Cc1ccc(N(C)C(=O)CN2C(=O)CCc3cc(S(=O)(=O)N4CCOCC4)ccc32)cc1	i	nt	i	nt	nt
COc1ccc(-c2csc(N3CCOCC3)n2)cc1OC	14µM	i	i	i	i
Brc1ccccc1OCCCn1cnc2ccccc21	11µM	i	i	i	i
COc1ccccc1Nc1nc2ccccc2n1C	4.47µM	i	i	i	i
Nc1nc(Sc2ccc([N+](=O)[O-])c3nonc23)c2[nH]cnc2n1	i	i	i	13µM	i
O=C(O)c1cc(-c2ccc3c(c2)OCO3)nc2ccc(Br)cc12	i	i	i	10µM	i
C=CCc1cccc2cc(-c3nc4ccc(C)cc4[nH]3)c(=O)oc12	2µM	nt	nt	nt	nt
c1csc(-c2nnc(NC3CCCCC3)c3ccccc23)c1	i	i	i	i	40µM
Nc1nc2ccccc2cc1C(=O)NCCCCc1ccccc1	i	i	nt	nt	nt
COc1ccc2oc(=O)c(C(=O)Nc3cccc(C(=O)O)c3)cc2c1	nt	nt	i	nt	nt
COc1cc(CCC(=O)NCc2ccc3c(c2)CCN3C(=O)c2ccc(F)cc2)cc(OC)c1OC	nt	nt	i	nt	nt
O=C(CNC(=O)c1ccco1)Nc1ccc(Cl)cc1	13µM	i	i	i[15.4 µM]	i
Cc1ccc(NC(=O)C(=O)NCc2ccco2)cc1	nt	nt	i	nt	nt
Cc1ccc(S(=O)(=O)N2C[C@H]3C(=O)C[C@@H](c4ccccc4F)N(S(=O)(=O)c4ccc(C)cc4)[C@H]3C[C@H]2c2ccccc2F)cc1	i	i	nt	nt	nt
CCc1cc(C(=O)NCc2ccccc2)no1	nt	nt	i	nt	nt
Clc1ccc(-c2csc(N3CCOCC3)n2)cc1	7.1µM	i	i	i	i
O=C(Cc1ccc(OCC2CCCCC2)cc1)NO	i	nt	nt	nt	nt
SMILES	BRCA1 expr act	IL-2 act	IDH1 R132H inh	gsp ag	gsp antagonist
COc1ccc(N2CCN(C(=O)CC(C)S(=O)(=O)c3ccc4c(c3)NC(=O)CO4)CC2)cc1 (configuration not stated)	i	i	i	i	?
CC(C)c1ccc(Nc2sc(C(=O)c3ccccc3)c(N)c2S(=O)(=O)c2ccccc2)cc1	nt	nt	i	nt	nt
Cn1c2ccccc2c2nnc(SCC(=O)Nc3cccc(C(=O)O)c3)nc21	i	i	i	14.1µM	i
O=C(NCCCn1cccn1)c1cc(COc2ccccc2)on1	11µM	i	i	?	nt
O=C(c1ccccc1)c1cccc(NC(=O)c2ccco2)c1	11µM	i	i	i	i
C[n+]1ccc(/C=C/c2cc[n+](C)c3ccccc23)c2ccccc21	i	nt	nt	nt	nt
COc1cc(F)ccc1-c1csc(C(NC(C)=O)c2ccc(F)c(F)c2)n1 (configuration not stated)	i	i	nt	nt	nt
Cc1[nH]c2ccc(C(=O)Nc3ccc(F)cc3)cc2c1C	nt	nt	i	nt	nt
O=C1COc2ccc(S(=O)(=O)CCC(=O)N3CCN(c4ccccc4)CC3)cc2N1	i	i	i	i	i
CSc1ccc(-c2nc3ncccn3c2Nc2ccc(C)c(C)c2)cc1	nt	nt	i	nt	nt
CCOC(=O)c1nnn(-c2nonc2N)c1CN1CCCC1	i	i	i	i	50.1µM
O=C(COc1cccnc1[N+](=O)[O-])Nc1ncc(Cl)cc1Cl	i	i	i	i	i
OC(c1ccc(F)cc1)c1ncc(-c2ccccc2Cl)[nH]1 (configuration not stated)	11µM	i	nt	nt	nt
CCNC(=S)NNC(=O)c1cc(-c2cccc(OCC)c2)nc2ccccc12	?	i	i	i	i
CCC1CN(C(=O)N2CCC(C(=O)NCCCc3ccccc3)CC2)c2ccccc2O1 (configuration not stated)	nt	nt	i	nt	nt
CCCc1cc2c(=O)c(-c3ccccn3)c(C)oc2cc1O	i	i	i	i	i
CCc1ccc(-c2nn(CC(=O)NC3CCCC3)c3c2cnc2ccc(C)cc23)cc1	nt	nt	i	nt	nt
CCc1cc2c(=O)n(-c3ccccc3)c(SCC(N)=O)nc2s1	i	i	i	i	7.1µM
COc1ccc(C(=O)NC2=NCCS2)cc1	3.2µM	i	i	i	i
CC#CCCCC(=O)Nc1ccccc1C(=O)O	11µM	i	i	i	i
Cc1cccc(C)c1OCc1cc(C(=O)N2CCC(C3CCCCC3)C2)no1 (configuration not stated)	13µM	i	i	i	i
CCc1ccc(NC(=S)N2CCN(C)CC2)cc1	11µM	i	i	i	i
COc1ccccc1NC(=O)Nc1ccc2c(c1)CCC2	2.82µM	i	i	?	i
Cc1cccc(-n2c(-c3ccc(Br)o3)n[nH]c2=S)c1	i	i	i	i	i
O=c1c2c(-c3ccc([N+](=O)[O-])cc3)csc2nc2n1CCC2	i	i	i	22µM	i
SMILES	BRCA1 expr act	IL-2 act	IDH1 R132H inh	gsp ag	gsp antagonist
Cc1cc(C)c2oc(C(=O)Nc3nc4ccc(Cl)cc4s3)cc(=O)c2c1	nt	nt	i	nt	nt
CCOc1ccc(NC(=O)CC2C(=O)OCCN2CC)cc1 (configuration not stated)	nt	nt	i	nt	nt
Cc1ccccc1CNC(=O)Cc1cccs1	13µM	i	i	i	i
Cc1ccc(NC(=O)NC2CCCCCCC2)cc1	?	i	i	i	i
Oc1ccc(/C=N/NC(=S)N/N=C/c2ccc(O)cc2)cc1	8.9µM	i	i	i	i
CN(C)c1ccc(/C=N/NC(=O)c2ccn(C)n2)cc1	?	i	i	i[15.4 µM]	i
COC(=O)c1ccc(COC(=O)c2cccnc2Cl)cc1	13µM	i	i	i	i
CCOC(=O)C(=CNc1cc(C)ccc1C)C(=O)OCC	i	i	i	i	35µM
Cc1ccc(C)c(N2CCN(C(=O)CCS(=O)(=O)c3ccc4c(c3)NC(=O)CO4)CC2)c1	i	i	i	i	50µM
O=C(NC1CCCCCC1)c1cc2ccccc2oc1=O	i	i	i	i	i
Cc1cc(N/N=C/c2ccc3c(c2)OCO3)nc2ccccc12	13µM	i	i	i	?
